# Hits are enriched below; roughly 5.4% of the tested compounds scored in any of these assays.
# Sm TGR block: blocks Schistosoma mansoni thioredoxin glutathione reductase. AID 485364. Potency, µM (doses to about 114 µM), inactives show at the top dose activity change, negative = inhibition, hits mostly inhibitors. purified TGR, DTNB reduction, TNB absorbance 405 nm. hit rate 3% among 360,000; active = well fitted inhibition curve with a large enough effect; inconclusive = small, poorly fitted or top-dose-only effect; inactive = no such curve, though single readings can be large or run the other way; note: nearly all actives have a fitted effect of over 60% in size
#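 Kinetic colorimetric format: TGR-catalysed, NADPH-driven DTNB reduction monitored via TNB absorbance. Enzyme dispensed at 20 nM; compound exposure 15 min at room temperature before reaction start.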
# VACV mCherry inh: inhibitors of vaccinia virus infection (mCherry reporter signal). Potency, µM (doses to about 36.5 µM), for inactives: top-dose activity change, negative = inhibition, usual class: inhibitors. hit rate 0.63% among 310,000. Vaccinia virus mCherry reporter infection, fluorescence; calls by dose curve; tested in A549 cells; note: nearly all actives have a fitted effect of over 35% in size
# VACV Venus inh: inhibitors of vaccinia virus (Venus reporter). Vaccinia virus Venus reporter expression, fluorescence. Potency, µM (series often up to 36.5 µM), for the others: top-dose activity change, negative = inhibition, actives largely listed as inhibitors. hit rate 0.46% among 330,000. AID 720580; calls by dose curve; tested in A549 cells; note: nearly all actives have a fitted effect of over 30% in size
# FMDV inh: antivirals against foot and mouth disease virus. Potency, µM (highest dose often 57.9 µM), inactives show top-dose activity change, negative = inhibition, most hits filed as inhibitors. hit rate 1.2% among 410,000. AID 1159524. FMDV antiviral cell-based qHTS; calls by dose curve; tested in HEK293T cells; note: read-out not given here; nearly all actives have a fitted effect of over 45% in size
# Marburg entry inh: blocks Marburg virus binding to or entry into cells | Marburg virus pseudotyped entry inhibition, cell reporter | Potency, µM (doses to about 37.8 µM), for inactives: top-dose activity change, negative = inhibition, usual class: inhibitors | hit rate 1.8% among 300,000 | AID 540276; calls by dose curve; tested in HEK293 cells
# Lassa entry inh: Lassa virus entry inhibition; Lassa virus pseudotype entry inhibition, cell reporter; Potency, µM (doses to about 37.9 µM), for inactives: at the top dose activity change, negative = inhibition, most hits filed as inhibitors; hit rate 1.2% among 300,000; AID 540256; calls by dose curve; tested in HEK293 cells; note: nearly all actives have a fitted effect of over 50% in size
# The depositor's hits bear a star; i = inactive; ? = inconclusive; . = not tested or not shown; [ ] = remark or other dose. % is set by controls: 0 for no effect and ±100 for the full control effect; potency is the fitted concentration of half-maximal effect.
SMILES,Sm TGR block,VACV mCherry inh,VACV Venus inh,FMDV inh,Marburg entry inh,Lassa entry inh
O=C1NC(=O)N(c2ccccc2)C(=O)/C1=C\c1ccc2c3c(cccc13)CC2,25µM*,.,.,.,.,.
COc1cc(OC)c(NC(=O)CSC2=Nc3ccccc3N=C(c3ccc(F)cc3)C2)cc1Cl,4%,-7%,-10%,-23%,.,20%[46.1 µM]
CCN(CC)C(=O)[C@H]1C[C@H](CC(=O)NCC23CC4CC(CC(C4)C2)C3)C(=O)N2CCc3c([nH]c4cc(-c5ccco5)ccc34)[C@]12C,.,?,11µM*,?,.,.
COC(=O)c1c(NC(=O)CN2CCC3(O)CCCCC3C2c2ccc(F)cc2)sc(C)c1C (stereo unspecified),-12%,i,-13%,-22%,?,-8%
CC(=O)Oc1ccc(N2C(=O)C3C4C=CC(O4)C3C2=O)cc1 (stereo unspecified),7.1µM*,-10%,2%,.,23%,-9%
COc1ccc(C2=NO[C@@H]3C(=O)N(c4ccc5c(c4)OCCO5)C(=O)[C@H]23)cc1OC,45µM*,.,.,?,-1%,18%
Cc1ccc(C(=O)O/N=C(\N)c2ccccn2)c(C)c1,5%,-15%,-22%,0.89µM*,0.63µM*,0.79µM*
O=C(c1cnsn1)N1CCOc2ccc(C(O)C(c3ccccc3)c3ccccc3)cc2C1 (stereo unspecified),.,-11%,-19%,-18%,.,.
COc1ccc(CNCc2ccccc2)cc1COc1ccc(NC(C)=O)cc1,.,-12%,-12%,.,.,.
COc1ccc(-c2nc(CS(=O)CC(=O)N3CCOCC3)c(C)o2)cc1OC (stereo unspecified),40µM*,.,.,1%,.,.
CC(CC1=C2C=CC=CC2N=C1)NC(N)=O (stereo unspecified),.,.,.,.,5%[46.1 µM],.
O=C(O)c1cc(OCc2ccccc2)cc(OCc2ccccc2)c1,2%,i,-6%,-5%,26%[46.1 µM],14%[46.1 µM]
C#CCCCO/N=C1\C[C@@H](O)[C@@H](O)[C@@H]2[C@@H]3C(=O)N(C[C@@H]4CCCO4)C(=O)[C@@H]3CC[C@H]12,.,.,.,.,4%[14.2 µM],.
COc1ccc(N2CCN(C(=O)CSc3nnc(-c4cc5ccccc5cc4O)n3C)CC2)cc1,-8%,.,.,25µM*,-18%,-2%
O=C1OC(c2ccccc2)=NC12CC2c1ccc(Cl)cc1 (stereo unspecified),14µM*,-5%,-4%,28µM*,?,?
COc1ccc(S(=O)(=O)Nc2ccc3c(c2)N(C(C)=O)CCC3)cc1F,1%,?,?,10µM*,.,?
O=C(O)c1ccc(N/N=C/c2ccc(OC(=O)c3cccc(Cl)c3)cc2)cc1,3%,?,0%,20µM*,.,.
COc1cc(NC(=O)c2cc3cc4ccc(C)cc4nc3o2)cc(OC)c1OC,0%,?,?,3.2µM*,?,?
Cc1ccc(O)c(NC2=C(Cl)C(=O)N(Cc3ccccc3)C2=O)c1,.,?,-19%,7%,-46%[46.1 µM],2%[46.1 µM]
COc1ccc(/C=C/C(=O)Nc2ccccc2C)cc1S(=O)(=O)N1CCOCC1,15%,.,.,?,-4%,.
CCCCCCCCn1c2c(c(=N)c3ccccc31)CCC2,9%,?,?,2.5µM*,?,?
CCCCOc1ccc(C(=O)CCN2CCOCC2)cc1,2µM*,?,-19%,-23%,?,4%
COc1ccc(NC(=O)C2CCC(C(C)(C)C)CC2)cc1S(=O)(=O)N1CCOCC1 (stereo unspecified),40µM*,.,.,?,.,.
O=C(Nc1cc(Cl)ccc1Cl)c1cc(S(=O)(=O)N2CCCc3ccccc32)ccc1F,1%,-12%,-14%,-14%,.,?
COc1ccc2c(c1)-c1nc(-n3ncc(C(=O)N(C)C(C)c4ccon4)c3C3CC3)ncc1CC2 (stereo unspecified),.,?,?,-75%,.,.
SMILES,Sm TGR block,VACV mCherry inh,VACV Venus inh,FMDV inh,Marburg entry inh,Lassa entry inh
O=C(NNC(=O)c1cc(-c2ccncc2)nc2ccccc12)c1ccccc1O,-7%,13µM*,?,-15%,-26%[46.1 µM],3%
COc1ccccc1N1CCN(C(=O)c2cc(-c3ccco3)on2)CC1,56µM*,-22%,-6%,0%,.,.
O=C(O)c1ccccc1C(=O)NNc1ccc(F)cc1,50µM*,0%,-14%,-22%,-21%,-3%
CN(C)c1ccc(/C=C2/CCCc3c2nc2ccccc2c3C(=O)O)cc1,.,-8%,3%,.,.,.
CCOc1ccccc1N1CC(C(=O)Nc2ccccc2N2CCOCC2)CC1=O (stereo unspecified),2%,i,-11%,0%,-15%,28%
Fc1ccc(-c2cc(-c3nc(-c4ccc(Cl)cc4)no3)[nH]n2)cc1,8%,-8%,-10%,-2%,.,19%[46.1 µM]
O=C1[C@@H]2C=CC=CC2=NC(=S)N1CCN1CCC(=C(c2ccc(F)cc2)c2ccc(F)cc2)CC1,.,.,.,.,13%,.
Cc1cc(C)cc(NS(=O)(=O)c2ccc3[nH]cc(C(=O)NCc4ccco4)c(=O)c3c2)c1,40µM*,10µM*,11µM*,1%,?,?
C/C(=N/OC(=O)c1ccc(C)cc1)C(=O)c1ccc(Br)cc1,4%,.,.,0%,.,.
O=c1c2sc(-c3ccccc3)cc2nc2n1CCCCC2,-9%,i,-19%,11%,?,-17%
O=C(CCCN1CCOCC1)c1ccc2c(c1)OCCO2,-22%,-16%,-18%,.,6%,1%
O=C(Nc1nc(-c2ccc3c(c2)OCCO3)cs1)c1ccc(S(=O)(=O)N2CCCCC2)cc1,-6%,-5%,-19%,.,?,?
CCc1cc(C(=O)N2CCCC(C(=O)c3ccc(Oc4ccccc4)cc3)C2)n(C)n1 (stereo unspecified),0%,-5%,-27%,?,11µM*,-19%[46.1 µM]
Cc1ncc(CO)c2c1Oc1nc(-c3ccc(Cl)cc3)nc(SCC(=O)N3CCCCC3)c1C2,40µM*,-13%,-9%,-22%,.,12%[46.1 µM]
CCOC(=O)NCc1ccc(CNC(=O)OCC)cc1,7%,.,2%,-6%,0%,15%
Cc1ccc2c(=O)cc(C(=O)N(Cc3ccccc3Cl)C3CCS(=O)(=O)C3)oc2c1 (stereo unspecified),-2%,-8%,-2%,-18%,?,-4%[46.1 µM]
CCc1c(C)sc2c1CCN(Cc1ccc(F)cc1)C2c1ccccc1 (stereo unspecified),-5%,-18%,-9%,0%,.,?
Cc1ccc(Cl)cc1NC1=C/C(=N\S(=O)(=O)c2cccs2)c2ccccc2C1=O,-17%,25µM*,?,14µM*,?,6.5µM*
Cc1cccc(-n2ncc(C(=O)N3CCN(Cc4ccccc4)CC3)c2C2CCN(C(=O)OC(C)(C)C)CC2)c1,-3%,-24%,-16%,-17%,.,?
O=c1c2sc(-c3ccccc3)cc2nc2n1CCC2,-4%,-30%,-20%,-48%,4.5µM*,?
